AMA1-RON2 inh: qHTS for Inhibitors of AMA1-RON; Towards Development of Antimalarial Drug Lead: Primary Screen; Potency, µM (doses to about 58.2 µM), inactives show at the top dose activity change, negative = inhibition, usual class: inhibitors; 360,000 tested, 0.2% active; AlphaScreen AMA1-biotinylated RON2 peptide binding;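 note: 0% = vehicle wells and -100% = peptide control; nearly all actives have a fitted effect of over 45% in size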
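AMA1 (3D7) with his tag at 25 nM final met compounds first, then biotinylated RON2 peptide at 25 nM; detection used donor plus acceptor beads, 10 µg/mL apiece, read by AlphaScreen after 30 min at room temperature.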
Pf growth 96h: Primary qHTS for delayed death inhibitors of the malarial parasite plastid, 96 hour incubation. AID 504834, 2011. 320,000 tested, 6.9% active. Potency, µM (doses to about 28.7 µM), for inactives: at the highest dose activity change, negative = inhibition, actives largely listed as inhibitors. P. falciparum luciferase reporter growth, 96 h; note: % is set by controls: 0 for no effect and ±100 for the full control effect
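Readout is luminescence from an integrated firefly luciferase in P. falciparum. Red cells, 2% hematocrit and 0.05% parasitemia final, were cultured with compound through two parasite generations (96 hours) at 37 C, 5% CO2.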
Pf growth 48h: Primary qHTS for delayed death inhibitors of the malarial parasite plastid, 48 hour incubation. AID 504832, 2011. P. falciparum luciferase growth in erythrocytes, 48 h. Potency, µM (highest dose often 28.7 µM), inactives show at the top dose activity change, negative = inhibition, actives largely listed as inhibitors. 310,000 tested, 5.9% active; note: % is set by controls: 0 for no effect and ±100 for the full control effect
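In quantitative HTS format, infected erythrocytes bearing luciferase-reporter parasites were treated for a single generation at 37 C. Luminescence after adding detection reagent served as the growth measure.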
NS1 inh: qHTS Assay for Inhibitors of Influenza NS1 Protein Function; AID 2326, 2010; 270,000 tested, 0.4% active; Potency, µM (titrated, usually from 46.1 µM), for the others: at the highest dose activity, positive = more growth; calls by dose curve; note: actives are rising curves; nearly all actives have a fitted effect of over 50% in size
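Recovery from NS1-induced slow growth read by OD600 in budding yeast switched to galactose assay medium (pH 6.0, -URA) at 1:100 dilution. Compound 23 nl per well; the matching strain lacking NS1 serves as control.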
HCV inhibitor: qHTS Assay for Inhibitors of Hepatitis C Virus (HCV) | Huh7.5.1 HCVcc-Cre infection, luciferase reporter, 44 h | 340,000 tested, 3.4% active | Potency, µM (top dose mostly 41.8 µM), for the others: at the highest dose activity change, negative = inhibition, usual class: inhibitors; note: % is set by controls: 0 for no effect and ±100 for the full control effect
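Reporter virus HCVcc-Cre (~0.5 moi) infects cells exposed to compound; seeding density 1,000 cells/well with 4 h settling beforehand. Luminescence, 15 sec read, taken 44 h post-infection following a 15 min RT substrate incubation.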
SARS PLpro yeast: qHTS of Yeast-based Assay for SARS-CoV PLP; 330,000 tested, 0.19% active; Potency, µM (titrated, usually from 32.9 µM), for the others: at the top dose activity, positive = growth rescue, usual class: activators; S. cerevisiae expressing SARS-CoV PLpro, growth rescue; calls by dose curve; note: 0% is about no effect; nearly all actives have a fitted effect of over 55% in size
Numbers without * were called inactive; i = inactive; ? = inconclusive; . = not tested or not shown; [ ] = remark or other dose. Compounds with a hit are over-represented: about 12% of the library has one in this group of screens. Unless noted, calls come from the whole dose curve; as a rule, active = well fitted curve in the direction sought with a large enough effect; inconclusive = small, poorly fitted or top-dose-only effect, or another doubt; inactive = no such curve, though single readings can be large; an effect the other way counts as inactive or inconclusive. Potency is the fitted concentration of half-maximal effect.

SMILES	AMA1-RON2 inh	Pf growth 96h	Pf growth 48h	NS1 inh	HCV inhibitor	SARS PLpro yeast
CN(CC(=O)Nc1cccc(C(F)(F)F)c1)C1=NS(=O)(=O)c2ccccc21	-3%	.	.	.	?	3%
COc1cc(/C=N/Nc2nc3ccccc3[nH]2)cc(Br)c1OCC(=O)N(C)C	89%	0.47µM*	0.47µM*	-16%	-15%	-5%
COc1ccc(-c2csc(N3CCN(c4cc5c(cc4Cl)nc(-c4ccncc4)n5CCOCCO)CC3)n2)cc1	76%	3.7µM*	?	21%	1%	-9%
CCC(C)(C)NC(=O)C(c1cccn1C)N(C(=O)Cn1nnc2ccccc21)c1ccc(F)cc1 (configuration not stated)	-2%	?	?	-6%	?	-4%
COc1ccc2[nH]c3c(NCCCOC(C)C)ncnc3c2c1	3%	-56%	-81%	0%	11µM*	2%
COc1ccc(Cn2c(CCC(=O)Nc3ccc(C)cc3)nc3cccnc32)cc1	-2%	10µM*	.	10%	-24%	-4%
Cc1ccc(S(=O)(=O)N2CCCCC2)cc1NC(=O)c1ccccc1Cl	14%	.	.	.	?	-8%
O=C1CCC(C(=O)OCC(=O)Nc2ccc(SC(F)F)cc2)=NN1	1%	.	.	.	.	.
COc1ccc(NC(=O)/C(C#N)=C/c2ccc(OCCN3CCOCC3)c(OC)c2)c(OC)c1	-3%	13µM*	-6%	15%	0%	-4%
CCOC(=O)Cc1csc(NS(=O)(=O)c2ccc(OC)cc2)n1	-12%	-44%[5.75 µM]	6%	?	22%	-1%
Cc1ccc(NC(=O)c2cc(N3C(=O)C4CC=CCC4C3=O)ccc2N2CCCCC2)cc1 (configuration not stated)	-3%	15µM*	5%	6%	?	2%
Cc1ccc(NC(=O)CN2C(=O)S/C(=C\c3ccc(C(=O)O)cc3)C2=O)cc1	6%	15µM*	9%	-9%	4%	?
COc1ccc(C2CC(c3ccc(Cl)cc3)Nc3nc(NC(=O)c4ccco4)nn32)cc1 (configuration not stated)	2%	13%	9.3µM*	-56%	-21%	-13%
O=c1[nH]ncc(N2CCN(Cc3ccccc3)CC2)c1Cl	-6%	?	?	7%	16%	0%
NS(=O)(=O)c1ccc(N2N=C(c3ccccc3)CC2c2ccccc2Cl)cc1 (configuration not stated)	57%	.	.	.	32µM*	-35%
CCN1CCN(Cc2ccc(NC(=O)c3ccc(C)c(NC(=O)c4ccnnc4)c3)cc2C(F)(F)F)CC1	-9%	?	50%	0%	-17%	-1%
CCN1CCN(c2nc(SC)nc3sc4c(c23)CC(C)(C)OC4)CC1	-9%	28%	1.7µM*	4%	-24%	4%
COc1cccc(Nc2nc(NCCO)c3ccccc3n2)c1	-18%	-11%	.	-6%	-11%	-10%
COc1ccc(C)cc1-n1c(SCC(=O)NCC2CCCO2)nc2c([nH]c3ccccc32)c1=O (configuration not stated)	-15%	?	9.3µM*	?	8.9µM*	7%
CCOC(=O)c1cc(-c2ccccc2)sc1NC(=S)Nc1cc(C)ccn1	1%	13µM*	?	2%	12%	-6%
CN(CC(=O)Nc1c(Cl)cccc1Cl)C(=O)c1ccc2nc[nH]c2c1	-18%	49%	0%	.	0%	.
O=C1CCCN2N=C(SCC(=O)Nc3ccc([N+](=O)[O-])cc3)SC2=N1	4%	51%	5%	-9%	16%	1%
CSCCC(NS(=O)(=O)c1cccc(C(F)(F)F)c1)C(=O)Nc1ccccc1N1CCCC1 (configuration not stated)	9%	15µM*	?	.	-14%	0%
Cc1cccc(NC(=O)c2cccc(N3C(=O)C4C5C=CC(C6CC56)C4C3=O)c2)c1 (configuration not stated)	2%	?	16%	4%	11µM*	1%
COC(=O)N/N=C/c1cc(N=Nc2ccccc2Cl)ccc1O	27%	7.4µM*	?	1%	?	-2%
SMILES	AMA1-RON2 inh	Pf growth 96h	Pf growth 48h	NS1 inh	HCV inhibitor	SARS PLpro yeast
COc1cc(/C=C2\SC(=Nc3ccccc3)NC2=O)cc(Cl)c1O	-1%	6.6µM*	0%	1%	-25%	-1%
COC(=O)c1c(NC(=O)c2cccc(S(=O)(=O)N3CCN(C)CC3)c2)sc(C)c1C	0%	12µM*	?	.	?	9%
O=C(CSc1nnc(COc2ccc(Cl)cc2)o1)NC1CCCCC1	1%	16%	6%	.	-1%[8.37 µM]	-5%
CN(C(=O)c1cc(-c2ccc3c(c2)OCO3)on1)c1ccccc1	1%	-14%	82%	-13%	-29%	-13%
CC1=C(C(=O)OCc2ccccc2)C(c2ccc3ccccc3c2)NC(=O)N1CCCC(=O)O (configuration not stated)	-27%	68%	2%	11%	14%	-3%
CCOc1ccc(C(=O)NCc2ccncc2)cc1	-8%	4.1µM*	7%	4%	16%	-3%
COc1ccc(O)c(CNn2c(-c3ccc(Br)cc3)nc3ccccc3c2=O)c1	10%	-11%	9.3µM*	.	-10%	-5%
COc1ccc(/C=N/NC(=O)c2cccc(O)c2)cc1Cn1nc(C)c([N+](=O)[O-])c1C	-3%	i	?	.	?	0%
O=S(=O)(c1ccc(F)cc1)N1CCN(c2nc(-c3ccc(F)cc3)cs2)CC1	2%	?	?	17%	-22%	1%
O=C1c2ccc(Cl)cc2S(=O)(=O)c2cccc(C(=O)N3CCC(Cc4ccccc4)CC3)c21	-23%	1%	40%	.	?	-3%
Cc1nc2ncnn2c(N2CCCC(C(=O)Nc3ccc4c(c3)CCC4)C2)c1C (configuration not stated)	-9%	154%	5.2µM*	-4%	10µM*	1%
CCOc1ccccc1/C=N/NC(=O)c1nnn(-c2nonc2N)c1CN1CCCCCC1	36%	.	.	.	4%	.
CCN(CC)CCCn1c2c(c(SCC(=O)Nc3ccc(C)c(F)c3)nc1=O)CCC2	0%	?	?	.	?	-3%
O=C(Nc1ccc(-c2csc(Nc3ccc(Cl)cc3)n2)cc1)c1cccc(C(F)(F)F)c1	-13%	10µM*	?	11%	11µM*	1%
Cc1cc(C(=O)CSc2nnnn2-c2ccccc2)c(C)n1CC1CCCO1 (configuration not stated)	-20%	-2%	178%	2%	-21%	-1%

Assay outcomes (PubChem BioAssay)
